Experimental data reported in article PMC5540273 (PLoS ONE, 2017).

tested on: EPHA1; conditions: concentration: 1 μM, replicates: in singlicate; n = 1
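Further: KINOMEscan kinase panel screen.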

Row | Compound | %Inh
1 | COc1cc2c(cc1OC[C@@H](O)CO)ncc1c3ccc(C#N)cc3[nH]c21 | 4%
2 | COc1ccc(Nc2ncc(C#N)c(Nc3ccccc3C(N)=O)n2)cc1N1CCN(C)CC1.Cl [GSK1558669] | 92.9%
3 | Cc1cccc(-c2nc(-c3ccc(S(C)(=O)=O)cc3)sc2-c2ccncc2)c1 | 0%
4 | COc1cc(Nc2nccc(N3CCC(NC(=O)c4cccc(NC(C)=O)c4)C3)n2)cc(OC)c1OC (stereo not drawn) [GSK1379754] | 11%
5 | Cc1ccc(NC(=O)c2ccnc(N3CCN(C)CC3)c2)cc1-c1ccc(C(=O)NCC2CC2)cc1 [GW775604] | 0%
6 | CSc1ccc(-c2cc3ncnc(SCC(=O)O)c3s2)cc1 | 11%
7 | c1ccc(-c2cc(-c3c[nH]nc3-c3ccccn3)ccn2)cc1 [GW576604] | 0%
8 | O=C(Nc1n[nH]c2cc(-c3cccc(F)c3)ccc12)C1CC1 [SB-735464] | 25%
9 | Cc1c(Cn2c(C)nn3c(=O)cc(N4CCOC(C)C4)nc23)cccc1C(F)(F)F (stereo not drawn) [GSK2344444] | 0%
10 | Cc1nnc(-c2ccc3ncc(-c4ccc(S(C)=O)cc4)n3c2)o1 (stereo not drawn) | 0%
11 | CN(C(=O)c1ccc(-c2cc(-c3c[nH]nc3-c3ccccn3)ccn2)cc1)C1CCOCC1 [GW810083] | 0%
12 | Fc1ccc(-c2ncn(CCCN3CCOCC3)c2-c2ccccn2)cc1 [SB-211742] | 17%
13 | COc1cc2c(cc1OCCN1CCN(C)CC1)ncc1c3ccc(C#N)cc3[nH]c21 | 0%
14 | O=C(c1ccc(-c2cc(-c3c[nH]nc3-c3ccccn3)ccn2)cc1)N1CCOCC1 [GW812171] | 0%
15 | CC(=O)Nc1ccc(COc2ccc(Nc3ccnc4cc(-c5ccccn5)ccc34)cc2)cc1.Cl [GW440148] | 11%
16 | O=C(NOCC1CC1)c1ccc(F)c(F)c1Nc1ccc(I)cc1Cl | 3%
17 | COc1ccc(Nc2nccc(N3CCC(NC(=O)Nc4cc(C)ccc4C)C3)n2)cc1 (stereo not drawn) [GSK1379741] | 30%
18 | Cc1ccc(C(=O)NCC(N)=O)cc1-n1c(C)cc(OCc2ccc(F)cc2F)c(Br)c1=O | 25%

Row | Compound | %Inh
19 | Cl.Nc1ncnc2occ(-c3ccc(NC(=O)Nc4cc(C(F)(F)F)ccc4F)cc3)c12 [SB-707548] | 79%
20 | Nc1nc(-c2ccc3c(N)n[nH]c3c2)cc(N2CCCC2)n1 [GSK2227430] | 0%
21 | CN(C1=C(c2ccccc2)C(=O)NC1=O)c1ccccc1 [SB-334860] | 6%
22 | CN1c2ccc(CNc3ccc(F)cc3)cc2-c2c(cnn2C)S1(=O)=O | 0%
23 | COc1ccc(S(=O)(=O)NC2CCN(c3cc(C)nc(Nc4cccc(C#N)c4)n3)CC2)cc1.O=C(O)C(F)(F)F [GSK1653539] | 0%
24 | O=c1cc(N2CCOCC2)nc2n(Cc3cccc(Cl)c3Cl)c(C3CC3)nn12 [GSK2358994] | 7%
25 | N#Cc1ccc(-c2cc(-c3c[nH]nc3-c3ccccn3)ccn2)cc1 [GW693028] | 17%
26 | O=C(Nc1cccc(-c2nn3ncccc3c2-c2ccnc(Nc3cccc(C(F)(F)F)c3)n2)c1)c1c(F)cccc1F [GSK299495] | 41%
27 | CCc1ccnc(/C=C/c2n[nH]c3cc(Sc4ccccc4C(=O)NC)ccc23)c1 | 0%
28 | Cl.Cl.Cl.Fc1ccc(-c2ncn(C3CCNCC3)c2-c2ccnc(Nc3ccccc3)n2)cc1 [SB-238039] | 0%
29 | Nc1nccc(-c2c(-c3ccc(F)cc3)ncn2C2CCN(CC(F)(F)F)CC2)n1 [SB-236560] | 0%
30 | Cc1cn2c(=O)cc(N3CCOCC3)nc2n1Cc1cccc(Cl)c1Cl [GSK2334006] | 51%
31 | COc1ccc(COc2cc(-n3cnc4ccccc43)sc2C(N)=O)cc1 [GSK1024304] | 0%
32 | Fc1ccc(-c2ncn(CCCN3CCOCC3)c2-c2cccnc2)cc1 [SB-211743] | 0%
33 | CN1c2ccc(NCc3ccc(F)cc3)cc2-c2c(cnn2C)S1(=O)=O | 0%
34 | O=C(NCCNc1ccnc(Nc2ccc(F)cc2)n1)c1cc2ccccc2s1 [GSK1379874] | 10%
35 | Cc1cccc(-c2nc(Nc3ccc4ncsc4c3)c3ccccc3n2)n1 [GW867588] | 0%
36 | NCC(NC(=O)c1cc(-c2cn[nH]c2)c(-c2ccnc3[nH]ccc23)s1)c1ccccc1.O=C(O)C(F)(F)F.O=C(O)C(F)(F)F (stereo not drawn) [GSK1325775] | 13%
